system: RARa:RXR (NR concentration 270 nM, RXRa partner concentration 90 nM); test: PBM binding z-score (relative to random genomic background probes); higher = stronger binding; sequences stand for … in GC…GCGATTGACAGCGTAGAATGAAGG
Method in brief: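 Each nuclear receptor dimer, without ligand, was incubated for 1 h on custom Agilent 4×180K protein-binding microarrays. Binding was detected with antibodies against each partner (one per run), and scanned fluorescence was regression-normalized. The binding z-scores are referenced to random human genomic background probes.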

| Sequence | PBM binding z-score |
| --- | --- |
| TCGAGTAGGTTAGGGGCATGCAGAATGGCGTCGA | 0.383 |
| TCATATAGGTGAAGGTGAAAGTCGAACGATATGA | 1.08 |
| GCGACCGGGGCAAAGCAGGTTACCATAAGGTTGG | 1.31 |
| CAGACTGGGGCAAGGTTACCATAACGCACAGCCA | 0.82 |
| CCTAGTTGGTCTAGGTCACACACGCTATAGGTAC | 2.1 |
| ATATGTAGGTTATCGGGTCATTCCGTTTGCGCAT | 3.83 |
| CCTAACAGGCCAATCTGGGTCACTCAAGGCTTGA | 1.43 |
| CCTAGCAGGCCAGGGTCACTCGAGCATTTCGCTT | 3.1 |
| CAAACTAGGTCGCGAAAGGTCAAAGTCGAATGAC | 6.77 |
| ACTAGTTGGTCAGCCGAGGTCACACACAATTCGG | 5 |
| TCTTGTAGATCAATAGAGATTAAGAAAGTGCGCT | -0.0638 |
| ACTAGTTGGTCAGCTGAGGTCAGACACAATTCGG | 2.75 |
| AGAACGAGGGCACGCTGAGTTGATAGAAGAGTAG | 0.661 |
| ACTCGGAGGCCAAAGGTCAGAGCTACGCCAGTGA | 6.59 |
| TATACAGCGTCAAAGGCCAGAGTACGAATGTCGA | -0.513 |
| AGAACGAGGGCACGCTTAGTTGATAGCAGAGTAG | 1.06 |
| GCTTACGGGTCAAAGCTTATAGCATGAATAGAAT | 4.44 |
| TGTCAAAGTTCAAAGGTAACATAAGTATCCACAC | 6.28 |
| AGTCAAAGTTCATCTAGGTACCGTAAGATATGCT | 3.85 |
| CCTAGTTGGTCAAGGTCACACAAGCTATAGGTAC | 4.29 |
| ATATGTAGGTTATCGGGACATTCAGTTTGCGCAT | 0.532 |
| CCTCACGGGTCAAGGTTATAGCACGGGTGGTACG | 3.73 |

From the supplement of paper PMC6555819
